Results published in PubChem BioAssay.
Activity calls are given as the source filed them.

Assays:
[1] = system: Plasmodium falciparum Sir2 (PF13_0152, Sir2A); test: pfSir2 binders on small-molecule microarrays, primary screen, biochemical, small-molecule microarray, 635 nm fluorescence (AID 1098); details: small-molecule microarray binding, fluorescence 635 nm; higher = more signal;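 also: score merges spot fluorescence intensity with its signal-to-noise ratio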
[2] = small-molecule microarray binders of probe aDKK1, primary screen, biochemical, biotinylated probe, 635/667 nm fluorescence (AID 1099); details: higher = more signal;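 also: score merges 667nm spot fluorescence with signal to noise across triplicate slides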
[3] = small-molecule microarray binders of probe aCHRDL2, primary screen, biochemical, biotinylated probe, 635/667 nm fluorescence (AID 1100); details: higher = more signal
[4] = splicing luciferase reporter signal modulators, primary screen, spliceosome inhibition project, cell-based, HEK293, splice +/- reporter (AID 1101); details: luminescence, 24 h, higher = more signal, called active from +8 up or from −8 down;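 also: HEK293 cells carrying a splicing-competent luciferase reporter gene; test concentration not given here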
[5] = molecular target: Fibroblast growth factor 10 (Homo sapiens) (UniProt O15520); test: FGF10 binders on small-molecule microarrays, primary screen, biochemical, small-molecule microarray, 635 nm fluorescence (AID 1102); details: FGF10 binding, fluorescence 635 nm, higher = more signal
Fibroblast growth factor 10 (Homo sapiens), sequence (O15520 whole entry, looked up): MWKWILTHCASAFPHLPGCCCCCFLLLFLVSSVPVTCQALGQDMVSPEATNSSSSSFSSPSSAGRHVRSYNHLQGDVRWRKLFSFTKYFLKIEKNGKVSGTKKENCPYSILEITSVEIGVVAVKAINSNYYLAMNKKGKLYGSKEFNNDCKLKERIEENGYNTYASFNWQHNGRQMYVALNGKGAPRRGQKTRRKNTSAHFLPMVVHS

[6] = system: glycogen synthase kinase-3 (GSK3A per assay name; protocol says GSK3B); test: GSK3 binders on small-molecule microarrays, primary screen, biochemical, small-molecule microarray, 635 nm fluorescence, GSK3A (AID 1103); details: small-molecule microarray binding, fluorescence 635 nm; higher = more signal; also: the record names both GSK3A and GSK3B
[7] = molecular target: Epidermal growth factor receptor (Homo sapiens) (UniProt P00533); test: EGFR binders on small-molecule microarrays, primary screen, biochemical, small-molecule microarray, 635 nm fluorescence (AID 1104); details: EGFR binding, higher = more signal;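 also: score merges 667 nm emission intensity with spot signal to noise over triplicate slides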
Epidermal growth factor receptor (Homo sapiens), sequence (P00533 whole entry, looked up): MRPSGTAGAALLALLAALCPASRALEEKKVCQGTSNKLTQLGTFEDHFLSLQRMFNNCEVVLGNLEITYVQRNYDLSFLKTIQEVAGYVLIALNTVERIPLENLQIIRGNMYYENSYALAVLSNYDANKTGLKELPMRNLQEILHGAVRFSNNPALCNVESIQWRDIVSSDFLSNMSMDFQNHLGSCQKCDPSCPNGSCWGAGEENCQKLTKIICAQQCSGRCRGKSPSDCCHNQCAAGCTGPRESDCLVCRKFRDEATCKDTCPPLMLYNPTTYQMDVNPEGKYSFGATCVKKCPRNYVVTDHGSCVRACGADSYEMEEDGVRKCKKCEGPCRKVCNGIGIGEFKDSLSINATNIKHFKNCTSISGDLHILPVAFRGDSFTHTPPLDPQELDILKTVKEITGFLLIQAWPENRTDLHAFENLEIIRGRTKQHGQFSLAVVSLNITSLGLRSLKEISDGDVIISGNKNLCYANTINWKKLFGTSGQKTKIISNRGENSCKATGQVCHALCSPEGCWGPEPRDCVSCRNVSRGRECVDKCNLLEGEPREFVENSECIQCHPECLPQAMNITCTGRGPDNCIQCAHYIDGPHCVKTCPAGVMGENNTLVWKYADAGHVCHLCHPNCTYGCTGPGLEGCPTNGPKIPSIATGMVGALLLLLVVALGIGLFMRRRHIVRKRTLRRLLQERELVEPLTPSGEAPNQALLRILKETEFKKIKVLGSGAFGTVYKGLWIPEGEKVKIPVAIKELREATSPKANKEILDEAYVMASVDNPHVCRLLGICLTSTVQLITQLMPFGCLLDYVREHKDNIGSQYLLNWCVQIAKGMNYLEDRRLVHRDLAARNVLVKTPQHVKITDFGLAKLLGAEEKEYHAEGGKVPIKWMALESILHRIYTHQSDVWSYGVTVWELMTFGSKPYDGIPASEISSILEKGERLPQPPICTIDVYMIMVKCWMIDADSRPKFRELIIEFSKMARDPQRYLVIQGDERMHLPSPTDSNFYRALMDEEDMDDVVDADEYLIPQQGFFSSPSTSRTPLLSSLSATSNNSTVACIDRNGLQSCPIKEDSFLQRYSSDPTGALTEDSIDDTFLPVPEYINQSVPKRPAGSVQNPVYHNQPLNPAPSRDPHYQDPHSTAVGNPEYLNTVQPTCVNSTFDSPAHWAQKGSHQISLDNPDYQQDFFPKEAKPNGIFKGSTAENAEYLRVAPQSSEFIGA

[8] = molecular target: Follistatin-related protein 3 (Homo sapiens) (UniProt O95633); test: FSTL3 binders on small-molecule microarrays, primary screen, biochemical, small-molecule microarray, 635 nm fluorescence (AID 1105); details: FSTL3 binding, higher = more signal;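 also: score merges emission near 667 nm and signal to noise per printed spot across three slides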
Follistatin-related protein 3 (Homo sapiens), sequence (O95633 whole entry, looked up): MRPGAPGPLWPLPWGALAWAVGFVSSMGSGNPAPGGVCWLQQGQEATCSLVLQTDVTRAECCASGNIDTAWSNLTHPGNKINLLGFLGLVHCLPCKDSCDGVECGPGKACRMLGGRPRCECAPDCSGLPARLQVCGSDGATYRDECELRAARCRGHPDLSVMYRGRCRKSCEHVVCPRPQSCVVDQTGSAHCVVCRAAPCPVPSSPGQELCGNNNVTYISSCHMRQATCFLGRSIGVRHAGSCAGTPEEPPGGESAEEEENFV

[9] = molecular target: Dickkopf-related protein 1 (Homo sapiens) (UniProt O94907); test: DKK1 binders on small-molecule microarrays, primary screen, biochemical, small-molecule microarray, 635 nm fluorescence scan (AID 1106); details: DKK1 binding, higher = more signal;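 also: score merges emission near 667 nm with signal to noise over three replicate slides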
Dickkopf-related protein 1 (Homo sapiens), sequence (O94907 whole entry, looked up): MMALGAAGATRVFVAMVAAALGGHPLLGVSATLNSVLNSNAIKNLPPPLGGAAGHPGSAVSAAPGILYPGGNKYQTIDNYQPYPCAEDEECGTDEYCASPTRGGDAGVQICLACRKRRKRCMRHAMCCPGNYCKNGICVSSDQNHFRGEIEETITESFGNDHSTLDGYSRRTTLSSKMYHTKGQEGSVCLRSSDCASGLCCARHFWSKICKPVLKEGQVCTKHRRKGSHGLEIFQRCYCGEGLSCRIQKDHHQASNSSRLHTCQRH

[10] = system: Inhibin beta A chain (activin A); test: INHBA (activin A) binders on microarrays, primary screen, biochemical, small-molecule microarray, 635 nm fluorescence scan (AID 1107); details: small-molecule microarray binding, higher = more signal;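 also: mouse activin A protein probed at 4.33 µg/mL on printed slides; score merges bound-protein fluorescence near 667 nm with spot signal-to-noise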
[11] = system: Human papillomavirus type 1a protein E7 (residues 44-93); test: HPV1a E7 fragment binders on microarrays, primary screen, biochemical, small-molecule microarray, residues 44-93, 635 nm fluorescence (AID 1108); details: small-molecule microarray binding, fluorescence 635 nm; higher = more signal;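 also: E7 fragment applied at 1 µg/mL in TBST for 1 h at 4 C; score combines spot fluorescence with its signal to noise ratio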
[12] = modulators of HCV replicon luciferase signal, primary screen, HCV replication inhibitor project, Huh7 cells, luciferase reporter (AID 1109); details: 48 h, higher = more signal;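 also: huh7 hepatoma cells harbouring a luciferase neomycin HCV replicon reporter; luciferase luminescence as measure of HCV replicon replication; test concentration not given here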
[13] = molecular target: Left-right determination factor 2 (Homo sapiens) (UniProt O00292); test: LEFTY2 binders on small-molecule microarrays, primary screen, biochemical, small-molecule microarray, 635 nm fluorescence scan (AID 1110); details: LEFTY2 binding, higher = more signal
Left-right determination factor 2 (Homo sapiens), sequence (O00292 whole entry, looked up): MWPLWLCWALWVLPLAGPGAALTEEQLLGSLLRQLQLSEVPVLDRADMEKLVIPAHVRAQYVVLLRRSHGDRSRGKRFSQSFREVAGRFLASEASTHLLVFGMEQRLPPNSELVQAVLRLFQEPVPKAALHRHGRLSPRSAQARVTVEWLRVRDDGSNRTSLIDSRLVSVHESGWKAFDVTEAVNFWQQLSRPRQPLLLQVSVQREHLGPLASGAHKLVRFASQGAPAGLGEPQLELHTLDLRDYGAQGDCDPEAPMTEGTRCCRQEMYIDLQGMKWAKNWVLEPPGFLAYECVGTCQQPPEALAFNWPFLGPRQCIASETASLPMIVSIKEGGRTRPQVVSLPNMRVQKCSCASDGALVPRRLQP

[14] = molecular target: Calmodulin-1 (Homo sapiens) (UniProt P0DP23); test: CALM1 binders on microarrays, EGTA buffer, profiling panel, biochemical, small-molecule microarray, Cy5-labelled CALM1 (AID 1111); details: Cy5-CALM1 binding fluorescence, higher = more signal;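 also: labelled calmodulin applied in Tris saline Tween buffer holding calcium plus EGTA and DTT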
[15] = molecular target: Calmodulin-1 (Homo sapiens) (UniProt P0DP23); test: calcium-bound CALM1 binders on microarrays, profiling panel, artefact control for SMM control-protein annotation, biochemical, small-molecule microarray, Cy5-labelled CALM1, plus calcium (AID 1112); details: Cy5-CALM1 binding fluorescence, higher = more signal;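 also: score merges spot fluorescence with signal to noise from triplicate slides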
[16] = small-molecule microarray binders of probe aWnt5a, primary screen, biochemical, biotinylated probe, 635/667 nm fluorescence (AID 1113); details: higher = more signal;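 also: score merges 667 nm fluorescence intensity with signal-to-noise per printed feature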
[17] = small-molecule microarray binders of probe aShh, primary screen, biochemical, biotinylated probe, 635/667 nm fluorescence (AID 1114); details: higher = more signal;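 also: probe is biotin-labelled aShh protein from a stem cell growth factor screen; measures binding of labelled protein to compounds printed on the slide; score merges feature fluorescence at 667 nm with signal-to-noise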
[18] = small-molecule microarray binders of probe aNog, primary screen, biochemical, biotinylated probe, 635/667 nm fluorescence (AID 1115); details: higher = more signal;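 also: probe is biotinylated aNog protein used at 0.15 µg/mL for 1 h at 4 C; z-score combines 667 nm fluorescence of each spot with its signal to noise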
[19] = molecular target: Torsin-1A-interacting protein 1 (Homo sapiens) (UniProt Q5JTV8); test: LAP1 binders from COS7 cell lysate, primary screen, small-molecule microarray, 635/667 nm fluorescence (AID 1116); details: COS7-hLAP1 lysate binding, 635 nm fluorescence, higher = more signal
Torsin-1A-interacting protein 1 (Homo sapiens), sequence (Q5JTV8 whole entry, looked up): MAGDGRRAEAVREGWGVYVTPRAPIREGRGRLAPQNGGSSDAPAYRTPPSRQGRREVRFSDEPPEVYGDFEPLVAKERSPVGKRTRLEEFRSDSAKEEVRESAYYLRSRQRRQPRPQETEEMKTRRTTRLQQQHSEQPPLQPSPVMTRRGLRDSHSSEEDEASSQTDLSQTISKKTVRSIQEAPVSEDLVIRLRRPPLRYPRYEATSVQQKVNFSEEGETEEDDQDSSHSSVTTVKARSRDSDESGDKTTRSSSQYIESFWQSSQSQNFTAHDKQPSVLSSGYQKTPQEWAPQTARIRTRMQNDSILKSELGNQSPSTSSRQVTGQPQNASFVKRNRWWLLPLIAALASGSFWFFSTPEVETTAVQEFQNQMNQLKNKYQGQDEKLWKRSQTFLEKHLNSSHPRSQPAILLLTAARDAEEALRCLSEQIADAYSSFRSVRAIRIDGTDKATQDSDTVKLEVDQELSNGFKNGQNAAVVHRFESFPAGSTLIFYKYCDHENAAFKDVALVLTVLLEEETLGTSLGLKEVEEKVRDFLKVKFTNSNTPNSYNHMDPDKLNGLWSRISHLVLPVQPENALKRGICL

[20] = molecular target: Alpha-bungarotoxin (Bungarus multicinctus) (UniProt P60615); test: alpha-bungarotoxin binders on microarray, profiling panel, artefact control for SMM control protein annotation, biochemical, small-molecule microarray, Alexa647 label, 635/667 nm fluorescence (AID 1117); details: alpha-BTX-A647 binding fluorescence, higher = more signal
Alpha-bungarotoxin (Bungarus multicinctus), sequence (P60615 whole entry, looked up): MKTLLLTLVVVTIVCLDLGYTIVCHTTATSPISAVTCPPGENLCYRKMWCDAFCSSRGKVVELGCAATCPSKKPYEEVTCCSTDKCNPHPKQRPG

| SMILES | composite z-score [1] | composite z-score [2] | composite z-score [3] | z-score [4] | composite z-score [5] | composite z-score [6] | composite z-score [7] | composite z-score [8] | composite z-score [9] | composite z-score [10] | composite z-score [11] | z-score [12] | composite z-score [13] | composite z-score [14] | composite z-score [15] | composite z-score [16] | composite z-score [17] | composite z-score [18] | composite z-score [19] | composite z-score [20] |
| --- | --- | --- | --- | --- | --- | --- | --- | --- | --- | --- | --- | --- | --- | --- | --- | --- | --- | --- | --- | --- |
| COCCCNC(=O)[C@]1(Cc2ccccc2)N=C(c2ccc(OCCCO)cc2)O[C@@H]1c1ccccc1 | 1.73 | -0.0501 | 0.755 | 0.0778 (inactive) | 1.16 | 0.618 | -0.578 | -0.351 | -0.894 | 0.455 | 1.09 | -1.05 | -0.248 | 1.81 | 0.213 | 0.201 | 0.299 | 1.89 | 1.84 | 1.32 |
| O=C1[C@H]2[C@H]3[C@H](O)[C@H](O)CC(=NOCc4ccccc4)[C@H]3CC[C@H]2C(=O)N1C[C@@H]1CCCO1 | 0.565 | 0.114 | -0.418 | 0.0221 (inactive) | 0.863 | 0.632 | 0.582 | 0.728 | 1.11 | -0.209 | 0.536 | 0.188 | 0.873 | 0.0951 | -0.223 | -0.0685 | -0.138 | 0.0715 | 0.278 | 0.0902 |
| O=C(NN=C1C[C@@H](O)[C@@H](O)[C@@H]2[C@@H]3C(=O)N(c4cccc(Oc5ccccc5)c4)C(=O)[C@@H]3CC[C@H]12)OCc1ccccc1 | 0.373 | 0.0708 | 0.408 | 0.0933 (inactive) | -0.113 | -0.281 | 0.116 | -0.146 | -0.0924 | 0.242 | -0.142 | -0.597 | 0.0075 | 0.0088 | -0.312 | -0.0664 | 0.3 | 0.116 | -0.0681 | 1.05 |
| C=CCNC(=O)[C@H]1[C@@H]2C(=O)O[C@@H](c3ccccc3)[C@@H](c3ccccc3)N2[C@@H](c2ccc(O)cc2)[C@]12C(=O)N(C(=O)OCCOC)c1ccc(C#CC3=CCCCC3)cc12 | 1.79 | 0.298 | 0.263 | -0.75 (inactive) | 0.966 | 1.32 | 0.205 | 0.969 | 0.23 | 1.34 | 1.04 | -0.812 | 0.879 | 1.64 | 0.566 | 0.523 | 1.92 | 2.64 | 2.09 | 1.79 |
| CC(C)CON=C1C[C@@H](O)[C@@H](O)[C@@H]2[C@@H]3C(=O)N(Cc4ccccc4)C(=O)[C@@H]3CC[C@@H]12 | -0.511 | -0.278 | -0.737 | -0.28 (inactive) | 0.5 | 0.649 | 0.571 | 0.617 | 0.836 | -0.269 | 0.673 | -0.19 | 0.409 | -0.312 | -0.475 | -0.0792 | -0.365 | -0.321 | 0.0394 | -0.102 |
| COc1ccc(O[C@H]2C=C[C@@H](c3ccccc3)O[C@@H]2COC(=O)CCC(C)=NO[C@@H](C)c2cc(-c3c(C)cc(C)cc3C)no2)cc1 | -0.0775 | -0.344 | 0.268 | -0.398 (inactive) | -1.05 | -2.04 | -0.747 | -1.39 | -0.872 | 0.934 | -1.13 | -1.15 | -0.965 | -0.977 | -0.55 | -0.194 | 0.255 | -0.0207 | -1.16 | -0.707 |
